Assay results taken from PubChem BioAssay (NCATS).

Biological target: Lysosomal acid glucosylceramidase (Homo sapiens) (UniProt P04062)
Test: Glucocerebrosidase-p2 (AID 348)
Settings: purified GBA, blue fluorogenic substrate, 40 min; in the data active = potency below about 10 µM; inactive = the rest
From the text: Beta-glucocerebrosidase catalyzes the hydrolysis of beta-glucocerebroside to glucose and ceramide. The inherited deficiency of beta-glucocerebrosidase results in Gaucher disease, which is characterized by a wide variety of symptoms including hepatosplenomegaly, anemia, thrombocytopenia, bony lesions and bone marrow infiltration with characteristic storage cells, known as Gaucher cells. There are also forms of the disorder affecting the central nervous system. Patients with the same genotypes can manifest with diverse clinical presentations and it is believed that improper folding and trafficking of beta-glucocerbrosidase may contribute to the phenotypes observed.
Low molecular weight molecules, acting as chaperones, may potentially restore trafficking of misfolded beta-glucocerebrosidase from the endoplasmic reticulum to the lysosomes, thereby enhancing functional lysosomal beta-glucocerebrosidase activity.
Using normal beta-glucocerebrosidase, an assay was developed to screen for small molecule inhibitors that could potentially act as molecular chaperones on the mutant forms [developed with NIH investigator Dr. Ellen Sidransky#s laboratory]. Two pro-fluorescent substrates were chosen for two screens against a small molecule library. One beta-glucocerebrosidase assay used Resorufin beta-D-Glucopyranoside (Marker Gene Technology Inc.), generating a red fluorescent product. The second assay used […] fluorescent product. The Km for the Resorufin beta-D-Glucopyranoside and Fluorescein di-beta-D-Glucopyranoside were determined to be 71.2 uM and 855 uM, respectively. The IC50 values of Conduritol B Epoxide, a known glucocerebrosidase inhibitor, were determined to be 87.5 uM and 117 uM, respectively. The use of two difference pro-fluorescent substrates in the screens helped to eliminate false positives. All compounds were screened in a titration series resulting in AC50s (e.g., IC50s or EC50s). Data normalization and AC50 calculations were accomplished using GeneData software.
NCGC Assay Protocol Summary
Both enzyme and substrate were diluted in buffer composed of 50mM citric acid/KH2PO4, 10mM sodium taurocholate and 0.01% tween-20 at pH 5.9. The final concentration of the enzyme was 0.2 nM in both assays. The compound library was titrated in 7 to 15 concentrations for the primary screens with a final concentration ranging from 0.6 nM to 50 uM. This particular assay protocol is for the "blue" substrate, and it was performed in 1536-well plate format as follows:
Blue fluorescence substrate assay:
1 uL substrate (final concentration of 80 uM)
Incubate at room temperature (RT) for 40 minutes
3 uL stop solution (1 M NaOH and 1 M glycine in water)
Read the plate in Viewlux plate reader (Ex=365(10) and Em=440(10)).
Potency is the fitted concentration of half-maximal effect.

Sequence of Lysosomal acid glucosylceramidase (Homo sapiens) (P04062 whole entry, looked up): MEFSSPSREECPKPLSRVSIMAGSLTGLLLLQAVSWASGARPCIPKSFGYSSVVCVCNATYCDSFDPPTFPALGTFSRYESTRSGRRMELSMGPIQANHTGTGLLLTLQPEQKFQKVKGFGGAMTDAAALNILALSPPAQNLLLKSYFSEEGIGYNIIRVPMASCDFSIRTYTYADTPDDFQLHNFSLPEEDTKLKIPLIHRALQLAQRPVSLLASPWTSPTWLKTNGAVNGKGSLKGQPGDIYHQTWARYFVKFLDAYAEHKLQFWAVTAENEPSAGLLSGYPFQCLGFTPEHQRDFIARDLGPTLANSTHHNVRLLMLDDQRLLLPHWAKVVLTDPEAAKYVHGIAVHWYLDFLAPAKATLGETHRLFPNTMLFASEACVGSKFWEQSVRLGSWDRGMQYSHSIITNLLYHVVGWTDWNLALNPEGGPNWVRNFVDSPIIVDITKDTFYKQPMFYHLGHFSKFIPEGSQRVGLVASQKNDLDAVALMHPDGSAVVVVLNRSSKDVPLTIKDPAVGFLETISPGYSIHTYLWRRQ

Potency, inactive:
COc1ccc(Oc2ncc3nc(C)c(=O)n(C[C@H]4CCCO4)c3n2)cc1 > 11.4 µM, CN1CCN(c2ncc3ncc(=O)n(CCC#N)c3n2)CC1 > 11.4 µM, COc1ccc(NC(=O)N2CCC3(CC2)CCN(S(=O)(=O)c2ccccc2)CC3)cc1 > 11.4 µM, Cc1ccccc1-c1cc(N2CCN(C)CC2)ncn1 > 11.4 µM, COc1cccc(Cn2c(=O)c(-c3ccccc3)nc3cnc(N4CCNCC4)nc32)c1 > 11.4 µM, CCNc1ncc2nc(-c3ccc(F)cc3)c(=O)n(CCOC)c2n1 > 11.4 µM, COc1ccc(-n2c(=O)cnc3cnc(Oc4ccccc4)nc32)cc1 > 11.4 µM, CC(=O)N1CCC2(CCCN(c3ccccc3)C2)CC1 > 11.4 µM, COc1ccccc1-c1ccc2ncnc(N3CCN(C)CC3)c2c1 > 11.4 µM, Cn1cc(-c2nc3cnc(N4CCNCC4)nc3n(CCC#N)c2=O)c2ccccc21 > 11.4 µM, COc1cccc(Cn2c(=O)c(-c3ccc(F)cc3)nc3cnc(OC)nc32)c1 > 11.4 µM, COc1ccc(NC(=O)N2CC[C@@]3(CCCN(C(=O)c4cccn4C)C3)C2)cc1 > 11.4 µM, COCCNc1ncnc2ccc(-c3cccc(OC)c3)cc12 > 11.4 µM, Cc1cccc(CNc2ncncc2-c2cccc(C#N)c2)c1 > 11.4 µM, CN1CCN(c2ncc3ncc(=O)n(C[C@H]4CCCO4)c3n2)CC1 > 11.4 µM, c1cncc(-c2cncnc2NC2CCNCC2)c1 > 11.4 µM, O=c1c(-c2ccc(F)c(F)c2)nc2cncnc2n1C1CC1 > 11.4 µM, COCCNc1nc(-c2ccccc2Cl)nc2ccccc12 11 µM, Cc1noc(C)c1-c1cc(N2CCN(C)CC2)ncn1 > 11.4 µM, COCCn1c(=O)c(CCc2ccccc2)nc2cnc(N3CCNCC3)nc21 > 11.4 µM, COc1ncc2nc(-c3ccccc3)c(=O)n(C)c2n1 > 11.4 µM, CCNc1ncc2nc(C)c(=O)n(Cc3ccc(F)cc3)c2n1 > 11.4 µM, O=c1cnc2cncnc2n1Cc1ccccc1 > 11.4 µM, COCCn1c(=O)c(-c2cccc(C#N)c2)nc2cnc(OC)nc21 > 11.4 µM, O=C(c1cnccn1)N1CCC[C@@]2(CCN(c3ccncc3)C2)C1 > 11.4 µM, Cc1noc(C)c1C(=O)N1CCC[C@@]2(CCN(c3ccccc3)C2)C1 > 11.4 µM, CN(C)c1ccc(-c2cncnc2NCc2cccs2)cc1 > 11.4 µM, N#Cc1cccc(NC(=O)N2CCC3(CC2)CCN(C(=O)c2ccco2)CC3)c1 > 11.4 µM, COc1ccc(NC(=O)N2CC[C@@]3(CCCNC3)C2)cc1 > 11.4 µM, O=C(O)C1CCN(c2ncnc3ccc(-c4ccccc4C(F)(F)F)cc23)CC1 > 11.4 µM, Cc1ccccc1-c1cncnc1NCc1cccs1 > 11.4 µM, CN(C)c1ncc2nc(-c3ccc(F)cc3)c(=O)n(Cc3ccc(F)cc3)c2n1 > 11.4 µM, COc1ncc2ncc(=O)n(Cc3cccs3)c2n1 > 11.4 µM, CS(=O)(=O)N1CCC2(CC1)CN(C(=O)Nc1ccccc1)C2 > 11.4 µM, CC(C)NC(=O)N1CC2(CCN(S(=O)(=O)c3ccccc3)CC2)C1 > 11.4 µM, COc1cccc(-c2ccc3ncnc(N4CCN(C)CC4)c3c2)c1 > 11.4 µM, N#Cc1ccccc1-c1ccc2ncnc(N3CCNCC3)c2c1 > 11.4 µM, CN1CC[C@@]2(CCCN(C(=O)c3cccc(F)c3)C2)C1 > 11.4 µM, N#CCCn1c(=O)cnc2cnc(N3CCOCC3)nc21 > 11.4 µM, CC(=O)N1CCC2(CC1)CN(c1ccccn1)C2 > 11.4 µM
